Screening results from PubChem.
TWEAK-Fn14 inh: inhibitors of TWEAK-Fn14 signaling, primary screen, luciferase reporter cells, uHTS; TWEAK-stimulated Fn14 reporter cells, luciferase luminescence, 8 h; inhibition, % at 10 µM; hit rate 2% among 360,000; AID 1159606, 2016; in the data active = inhibition above about 50%
Shn3 3UTR inh: reduction of Shn3 3'UTR firefly luciferase signal, primary screen, Schnurri-3 inhibitor project, cell-based, Clone20 osteoblasts, set 2; inhibition, % at 12.5 µM; Clone20 osteoblast Shn3 3'UTR firefly luciferase, 24 h; AID 588674, 2011; hit rate 0.52% among 360,000;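 active = mean inhibition of at least 75% with every replicate also reaching 75%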;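 also: 0% = median of neutral control wells and 100% = pilot-screen positive control compound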
EBV LMP1 NFkB: EBV LMP1-driven NF-kappaB luciferase reporter inhibitors, primary screen, cell-based, luminescence, single point; LMP1-induced NF-kappaB luciferase reporter cells; inhibition, % at 12.5 µM; hit rate 0.69% among 350,000; in the data active = inhibition above about 41%;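 also: 0% = neutral control wells and 100% = reference inhibitor control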
TROY NFkB inh: inhibitors of TROY-driven NF-kB signaling, primary screen, Q293 LMP1-TROYcd cells, NF-kB luciferase, uHTS | Q293 LMP1-TROYcd NF-kB luciferase reporter, 4 h | inhibition, % at 10 µM | hit rate 0.98% among 360,000 | AID 1347056, 2019;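 active = compounds whose plate-normalised and pattern-corrected inhibition of the luciferase reporter signal at the single screening dose is 50% or more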
Peg3 prom inh: Peg3 promoter-driven luciferase inhibitors, primary screen, cell-based, HeLa, luciferase luminescence. HeLa PEG-Prom luciferase reporter, overnight. inhibition, % at 20 µM. hit rate 1.7% among 360,000. AID 588405, 2011;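 active = inhibition of at least 50% at 20 µM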
MITF TRPM1 inh: inhibitors of MITF-dependent TRPM1 promoter reporter, primary screen, cell-based, SK-MEL-5, single point, luciferase; hit rate 0.83% among 330,000; AID 488899, 2010; SK-MEL-5 TRPM1 promoter luciferase, 24 h; inhibition, % at 12.5 µM;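 active = mean inhibition across replicates of 60% or more, whatever share of single replicates reaches that level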
The depositor's hits bear a star; / = no result given. Rows were chosen to be rich in hits. Some 4.1% of all compounds tested hit in one or more screens of this group.

SMILES | TWEAK-Fn14 inh | Shn3 3UTR inh | EBV LMP1 NFkB | TROY NFkB inh | Peg3 prom inh | MITF TRPM1 inh
COc1cc(NC(=O)c2cc3c(Cl)nc4ccccc4c3s2)cc(OC)c1OC | -1.0 | 94.2* | 34.1 | -5.5 | 10.0 | -11.2
CC(C)C(C(=O)Nc1nccs1)c1ccccc1 (stereo not drawn) | 4.6 | 22.2 | 0.3 | -14.4 | 13.1 | -8.2
CCOc1ccc(/C=N/NC(=O)c2cc3ccccc3cc2OC)cc1 | 16.6 | 3.2 | 8.7 | 13.9 | 15.8 | -7.2
CCOC(=O)C1CCCCN1C(=O)CCc1c(C)nc2cc(-c3ccccc3)nn2c1C (stereo not drawn) | 68.7* | 15.2 | 16.9 | 8.8 | -36.8 | /
COc1cc2nc(Nc3ccc(C)c(Cl)c3)nc(N)c2cc1OC | 101.8* | 23.8 | 8.9 | 32.7 | 113.9* | 69.8*
C(=N\Nc1nc2ccccc2[nH]1)/c1ccccc1 | 10.6 | -90.6 | -25.7 | -4.4 | -346.4 | -76.0
COc1ccc(CCN2C(=O)c3cccc4c(C(=O)N5CCCCC5)ccc(c34)C2=O)cc1OC | 77.7* | 47.6 | 10.2 | 57.4* | 89.1* | 48.9
COc1ccc([N+](=O)[O-])cc1NC(=O)C(C)c1ccccc1 (stereo not drawn) | -1.7 | 10.5 | 5.4 | 13.1 | 21.8 | 2.8
N#Cc1c(-c2ccccc2)nc(-c2ccccc2)nc1N1CCOCC1 | 79.1* | 12.6 | -9.5 | / | -9.5 | -30.8
CC(C)(C)c1cc(N2CCOCC2)n2ncc(-c3ccc(Cl)cc3)c2n1 | -17.9 | 9.0 | -11.6 | -21.5 | -58.1 | -35.5
Oc1ccccc1CNc1ccc(Br)cn1 | 89.5* | -59.9 | 1.3 | -39.6 | -268.3 | -50.0
Clc1ccccc1-c1ccc2nccn2c1 | -2.9 | 23.6 | / | -5.4 | -12.1 | /
CC(=O)Nc1ccc(NS(=O)(=O)c2cccc3nonc23)cc1 | -6.0 | -4.0 | -6.6 | -2.9 | 4.8 | 4.4
CSCCC(NS(=O)(=O)c1ccc2c(c1)OCCO2)C(=O)N(C)Cc1ccccc1F (stereo not drawn) | 23.6 | 15.7 | 3.5 | 14.0 | 32.5 | 7.0
CCOC(=O)/C(=N/Nc1ccc(OC)cc1)Sc1nnc(CCc2ccccc2)n1-c1ccccc1 | 51.1* | -3.3 | 6.4 | 67.7* | -66.8 | 1.4
Cc1ccc(-c2cc(NC(=O)CCl)n(-c3ccccc3)n2)cc1 | -17.3 | / | -9.7 | -56.3 | 37.2 | -12.2
COc1ccc(NC(=S)/N=C(\N)Nc2nc(C)c3ccc(C)cc3n2)cc1 | 1.1 | 66.1 | 9.3 | 13.5 | 53.0* | 8.9
CC(C)(C)N1C(=O)c2ccc(C(=O)Nc3ccc(-c4nc5ccccc5[nH]4)cc3)cc2C1=O | -41.4 | -21.0 | -0.7 | -7.7 | 82.2* | -5.9
Cc1ccc(S(=O)(=O)N2CCN(C(=O)CN3C(=O)CNC3=O)CC2)cc1 | -2.2 | -10.7 | -3.7 | -15.2 | -0.1 | 8.4
Cc1nc2nc[nH]c2cc1Br | 67.3* | 1.8 | 7.4 | / | -4.5 | -2.3
Cc1ccccc1CC(=O)NC1CCCCCC1 | 87.2* | 18.3 | -2.3 | -20.7 | -6.3 | -3.6
Clc1cccc(-c2cc3nc4c(c(N5CCN(c6cnccn6)CC5)n3n2)CCCC4)c1 | 60.6* | -8.3 | -47.7 | 25.6 | -106.2 | -46.0
CC[n+]1c(/C=C/c2ccc(OC(C)=O)c(OC)c2)ccc2ccccc21 | -29.9 | -122.6 | 2.2 | -37.0 | -43.6 | -83.7
Cc1noc(C)c1C(=O)Nc1ccc(N(C)C)cc1 | -16.4 | -1.1 | -2.9 | 10.6 | 10.5 | 2.4
CC(Cl)=CCn1c(NCCc2ccccc2)nc2c1c(=O)n(C)c(=O)n2C | 42.5 | 91.7* | / | 29.2 | 12.2 | /
SMILES | TWEAK-Fn14 inh | Shn3 3UTR inh | EBV LMP1 NFkB | TROY NFkB inh | Peg3 prom inh | MITF TRPM1 inh
Cc1ccc(OCC(O)Cn2c(=N)n(CCN3CCCCC3)c3ccccc32)cc1 (stereo not drawn) | -88.6 | 80.4 | -38.7 | 4.9 | 78.3* | 24.5
CCC[C@H](CN[C@@H](CNC)[C@H](C)CC)NCCc1cc(C(F)(F)F)cc(C(F)(F)F)c1 | -71.9 | 58.0 | -17.4 | -7.0 | 99.3* | 103.4*
Cc1ccc(-c2nn(-c3ccccc3)cc2CO)cc1 | -2.6 | -52.6 | 0.2 | -38.3 | -262.8 | -63.2
C#CCOCCOCCOCCNc1nc(N2CCN(C(=O)CCCCCCCCCCNC(=O)[C@H]([C@@H](C)CC)n3cc(CCCCCN)nn3)CC2)nc(N2CCN(C(=O)CCCCCCCCCCNC(=O)[C@H](CCCCN)n3cc(CCCC(=O)O)nn3)CC2)n1 | -24.1 | -14.7 | 5.9 | 2.3 | -26.5 | -5.3
COc1cc(CCc2ccccc2)c(C(=O)O)c(O)c1C/C=C(/C)CCC=C(C)C | 43.6 | 1.2 | 6.9 | 42.0 | 56.9* | -4.4
CN1C(=O)C(CC(=O)NC2CCCCC2)SC1=Nc1ccccc1 (stereo not drawn) | 2.6 | 2.0 | 64.3* | -9.4 | -2.5 | 2.2
CCN1CCN(c2ccccc2NC(=O)c2ccc(-n3cccn3)cc2)CC1 | -17.4 | 11.2 | 1.3 | -1.1 | -0.8 | 0.5
CCS(=O)CCSc1nc2ccccc2s1 (stereo not drawn) | 79.7* | 5.1 | 5.8 | 59.6* | -38.8 | 1.6
O=S(=O)(c1ccccc1)c1nnn2c1nc(NC1CCN(Cc3ccccc3)CC1)c1cc(Cl)ccc12 | 1.1 | 11.1 | 11.7 | 8.0 | 55.5* | 25.3
O=C(CCC(=O)N1CCN(Cc2ccccc2)CC1)Nc1nnc(C2CCCCC2)s1 | -1.3 | 15.8 | 1.8 | -5.5 | -4.1 | 0.6
Cc1ccc(-c2c[n+](Cc3cccc(Cl)c3)c3n2CCC3)cc1 | 26.3 | 46.7 | 6.0 | 31.8 | 24.2 | 67.4*
O=C(Nc1cccc(Cl)c1)C1COc2ccccc2O1 (stereo not drawn) | -36.2 | -35.0 | 5.4 | -19.8 | -80.4 | /
C[C@H](CO)N1C[C@H](C)[C@H](CN(C)C(=O)c2ccccc2)Oc2cc(Br)ccc2S1(=O)=O | -4.8 | 8.9 | -3.8 | -15.1 | -5.7 | /
COc1ccc(C(C)=O)cc1Cn1c(C)c(C(=O)NCc2ccc3c(c2)OCO3)sc1=O | -47.8 | 19.5 | / | 1.4 | 16.5 | /
CC1CC2=C(C(=O)O1)C(c1ccc(Cl)cc1)Nc1ccccc1N2 (stereo not drawn) | 12.2 | -3.5 | -2.7 | 15.1 | 6.4 | 6.0
CC(C)(C)n1nnnc1C(c1ccc(C(F)(F)F)cc1)N(Cc1ccc(F)cc1)Cc1ccco1 (stereo not drawn) | 22.2 | 89.1* | 1.3 | 3.6 | -4.3 | 3.4
Cc1ccc(N(CC(=O)NCc2ccco2)C(=O)CNS(=O)(=O)c2ccccc2)c(C)c1 | 6.4 | 7.8 | -3.5 | -11.3 | 3.2 | 0.1
CCc1ccccc1OCC(=O)Nc1nc(-c2cccnc2)cs1 | -39.1 | 39.0 | 10.5 | 61.2* | 30.9 | 14.5
COc1ccc(-c2cc(C(=O)N(C)Cc3ccc(F)cc3)c3ccccc3n2)cc1OC | -10.7 | 6.8 | 11.3 | 0.0 | 25.8 | -8.8
CCOC(=O)N1CCN(CC(=O)Nc2ccc([N+](=O)[O-])cc2C(=O)Nc2ccccc2F)CC1 | 20.9 | 11.2 | -6.8 | 13.8 | 63.7* | -2.7
